Hits are enriched below; roughly 5.4% of the tested compounds scored in any of these assays.
HPGD inh: qHTS Assay for Inhibitors of HPGD (15-Hydroxyprostaglandin Dehydrogenase); 15-hydroxyprostaglandin dehydrogenase [NAD(+)] (Homo sapiens), P15428; purified HPGD, NADH fluorescence kinetic, PGE2 substrate; 4.3% of 150,000 active; Potency, µM, actives largely listed as inhibitors; active = well fitted inhibition curve with a large enough effect, not every such curve was filed as active; inconclusive = small, poorly fitted or top-dose-only effect, or another doubt; inactive = no such curve, though single readings can be large or run the other way
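20 nM HPGD preincubated 15 min at room temperature with compound in 50 mM Tris-HCl pH 8, 0.01% Tween 20. Started with 1 mM NAD+ and 30 uM prostaglandin E2; NADH fluorescence (360/450 nm) read 5 times over 30-s intervals, last minus first.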
PNC assembly inh: High Content Assay for Compounds that inhibit the Assembly of the Perinucleolar Compartment; 3.1% of 140,000 active; PC3M PTB-GFP, PNC prevalence imaging, 16 h; hits give low values; activity change (PNC), negative = inhibition, % at 10 µM;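 active = readout at or below -70, meaning at least 70% loss of cells showing the perinucleolar compartment, a nuclear body marking cancer cells; inconclusive = readout between -30 and a set limit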
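PC3M cells stably expressing PTB-GFP, 750–1000 cells/well, treated 16 h at 37 °C with compound (23 nl of library stock), in duplicate. After paraformaldehyde fixation and Hoechst stain, imaged at 20x; PNC prevalence scored by image analysis.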
IMPase cell inh: qHTS Assay for Identifying the Cell-Membrane Permeable IMPase Inhibitors; inhibition (IP1 accumulation), % at 46.1 µM; AID 901, 2007; Inositol monophosphatase 1 (Rattus norvegicus), P97697; 120,000 tested, under 10 active; CHO-M1 cells, IP1 accumulation, HTRF TR-FRET ratio; active = well fitted curve in the direction sought with a large enough effect in the signal ratio, not every such curve was filed as active; inconclusive = small, poorly fitted or top-dose-only effect, or a change in a side signal; inactive = no such curve, though single readings can be large or run the other way; the % refers to the signal ratio;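 also: cells stimulated with carbachol in lithium chloride buffer; higher means more IMPase inhibition seen as more IP1 and lower FRET ratio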
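CHO-M1, 2000 cells/well, cultured 16–30 h; cpd up to 46 uM; carbachol (50 uM solution, stimulation buffer w/ 50 mM LiCl, pH 7.4), 30 min 37C; IP-One TR-FRET, 10 min RT; Ex 320/Em 665, 620; Hill-fit AC50.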
IMPase Li inh: qHTS Assay for Identifying the Cell-Membrane Permeable IMPase Inhibitors: Potentiation with Lithium | CHO-M1 cells, IP1 TR-FRET (IP-One), carbachol + lithium | Potency, µM (top dose mostly 59.4 µM), usual class: inhibitors | 0.35% of 210,000 active | AID 1457, 2008;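 also: IP1 builds up when IMPase is blocked and the TR-FRET signal falls; nearly all actives have a fitted effect of over 50% in size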
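Steps: plate 2000 CHO-M1 cells per well and culture 16–30 h; add compound and lithium; incubate 30 min, 37C; add d2-IP1 tracer and Eu cryptate anti-IP1 antibody in lysis buffer; read after 10 min at room temperature.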
ALOX15B inhib: qHTS Assay for Inhibitors of 15-hLO-2 (15-human lipoxygenase 2) | 0.56% of 110,000 active | purified 15hLO-2, xylenol orange hydroperoxide absorbance | Potency, µM (top dose mostly 57.1 µM), actives largely listed as inhibitors | Polyunsaturated fatty acid lipoxygenase ALOX15B (Homo sapiens), O15296; also: nearly all actives have a fitted effect of over 60% in size
Target sequence (O15296 whole entry, looked up): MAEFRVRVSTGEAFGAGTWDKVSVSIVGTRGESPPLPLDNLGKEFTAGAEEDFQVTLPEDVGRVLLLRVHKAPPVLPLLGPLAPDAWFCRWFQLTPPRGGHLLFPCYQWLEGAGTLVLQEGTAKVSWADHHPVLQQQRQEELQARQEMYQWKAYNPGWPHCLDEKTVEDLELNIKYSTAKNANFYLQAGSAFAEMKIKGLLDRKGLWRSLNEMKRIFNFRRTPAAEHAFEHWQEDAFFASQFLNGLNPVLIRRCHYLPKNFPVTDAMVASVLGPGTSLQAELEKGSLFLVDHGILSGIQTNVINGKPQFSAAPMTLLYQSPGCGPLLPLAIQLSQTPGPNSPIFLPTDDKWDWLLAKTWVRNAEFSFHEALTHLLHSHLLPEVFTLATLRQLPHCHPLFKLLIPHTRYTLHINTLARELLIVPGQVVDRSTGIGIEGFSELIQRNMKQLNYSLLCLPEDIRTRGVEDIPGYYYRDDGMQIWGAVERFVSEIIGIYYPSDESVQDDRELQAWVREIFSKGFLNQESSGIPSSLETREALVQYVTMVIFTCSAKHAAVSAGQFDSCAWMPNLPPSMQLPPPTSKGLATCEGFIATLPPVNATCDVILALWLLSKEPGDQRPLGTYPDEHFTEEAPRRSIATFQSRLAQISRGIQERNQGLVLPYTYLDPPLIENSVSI
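Purified human 15hLO-2 (50 nM final) preincubated with compounds 15 min at room temperature in 25 mM Hepes pH 7.5, 0.01% Triton X-100, then 45 uM arachidonic acid added for 90 min; hydroperoxide detected via ferrous/xylenol orange, 573/405 nm absorbance ratio.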
12-hLO inh: qHTS Assay for Inhibitors of 12-hLO (12-human lipoxygenase) | Polyunsaturated fatty acid lipoxygenase ALOX12 (Homo sapiens), P18054 | 0.12% of 150,000 active | purified 12-hLO, xylenol orange hydroperoxide absorbance | AID 1452, 2008 | Potency, µM (highest dose often 57.1 µM), usual class: inhibitors; also: nearly all actives have a fitted effect of over 55% in size
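150 nM 12hLO, 25 mM Hepes pH 7.0 + 0.01% Triton X-100; cpd preinc 15 min RT; 40 uM arachidonic acid, 30 min RT; Fe-XO 30 min; A573/A405 ratio as read-out.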
Numbers stand for hits; 0 = inactive; ? = inconclusive; - = no result shown; [ ] = dose if it differs, or a comment. Unless noted, calls follow the shape of the dose curve; as a rule, active = well fitted curve in the direction sought with a large enough effect; inconclusive = small, poorly fitted or top-dose-only effect, or another doubt; inactive = no such curve, though single readings can be large; an effect the other way counts as inactive or inconclusive.

SMILES	HPGD inh	PNC assembly inh	IMPase cell inh	IMPase Li inh	ALOX15B inhib	12-hLO inh
CCOc1ccccc1C(=O)Nc1cc2c(cc1N1CCOCC1)n(C)c(=O)n2C	-	-	0	-	-	-
CCCCNC(=O)C1CCN(S(=O)(=O)c2c(C)noc2/C=C\c2ccc(OC)cc2)CC1	0	0	0	0	0	0
O=C(NC1CCCCC1)C1CCN(S(=O)(=O)c2cccc3nsnc23)CC1	0	0	0	0	0	0
O=C(c1c(F)cccc1F)N1CCN(c2ccccc2F)CC1	0	-82	0	0	0	0
c1ccc(C2=NN[C@@H]3c4ccccc4-c4ccccc4N3C2)cc1	0	-	-	0	0[11.4 µM]	0[11.4 µM]
C[N+]1(C)CCO[C@](O)(c2ccccc2)C1	0	-	-	0	0[11.4 µM]	0[11.4 µM]
Cc1c(C(C)(C)C)c(C=S)n2ccccc12	0	0	0	0	16µM	0
CC(C)OCC(O)CS(=O)(=O)Cc1ccccc1 (centres undefined)	13µM	0	0	0	0	0
O=C(Cn1cnc2c(nnn2Cc2ccccc2)c1=O)NCC1CCCO1 (centres undefined)	0	?	0	0	0	0
O=C(CSc1nc2ccccc2c(=O)[nH]1)c1cccs1	12.6µM	?	0	0	0	0
CC(C)Oc1cc(O)c2c(c1)OCC=C2CCC(=O)O	0	-	-	0	0[11.4 µM]	0[11.4 µM]
Cc1nn(CC(=O)Nc2ccc(C(=O)N3CCCC3)cc2)c(=O)c2ccccc12	14µM	0	0	0	0	0
COc1ccc(Cl)cc1NC(=O)CSc1nnc(Cc2cccn2C)n1-c1ccc(F)cc1	0	-85	0	0	-	0
COc1ccc(-c2nc3ccccc3c(=O)n2CCOc2ccccc2C)cc1	0	-121	-	0	-	0
CSc1ccc(Cl)c(C(=O)OCC(=O)NCC(C)C)c1	14µM	0	0	0	0	0
Cc1cc2c(cc1Cl)C(c1ccccc1C)CC(=O)O2 (centres undefined)	0	-	-	0	0[0.0915 µM]	0[0.00818 µM]
O=C(C1CCN(S(=O)(=O)c2ccc(Br)s2)CC1)N1CCN(c2cccc(Cl)c2)CC1	-	-	0	-	-	-
Cn1c(=O)[nH]c(=O)c2c1nc(Br)n2Cc1ccccc1F	0	0	0	0	0	0
Cc1nc2ccccc2n1CCCOc1ccccc1	0	-104.6	0	0	-	0
CCOC(=O)c1c(NC(=O)CSc2nnc(-c3ccccc3)o2)sc(C(C)=O)c1C	17.8µM	0	0	?	0	0
CC(C)CN(C(=O)CN1CCC(C)CC1)c1c(N)n(CC(C)C)c(=O)[nH]c1=O	-	-	-	0	-	-
CCOc1ccc(C2C(C#N)=C(N)SC(N)=C2C#N)cc1OCC	22µM	0	0	?	?	0
CCOC(=O)c1c(Nc2ccc(C)c(C)c2)nnc(-c2ccccc2)c1-c1ccccc1	-	-	0	-	-	-
CCOc1ccc(-c2nc(-c3cccnc3)no2)cc1	0	-100.0	0	0	-	0
CCCCNC(=O)c1onc(CSc2ccccc2CC)c1C(=O)O	0	-109	0	0	0	0
SMILES	HPGD inh	PNC assembly inh	IMPase cell inh	IMPase Li inh	ALOX15B inhib	12-hLO inh
CC1=C(C(=O)Nc2ccc(C)cc2C)C(CC(C)C)n2nc(SCc3ccccc3C)nc2N1 (centres undefined)	-	-	0	-	-	-
Cn1c(Oc2ccccc2)nc2c1c(=O)n(Cc1ccc(Cl)cc1Cl)c(=O)n2C	-	-	0	-	-	-
Cc1ccc(C)n1-n1cnc2sc(-c3ccccc3)cc2c1=O	28µM	0	0	0	0	0
CCOc1cc(/C=C2\N=C(SCC)SC2=O)cc([N+](=O)[O-])c1OC(C)=O	13µM	?	0	0	0	0
N#Cc1ccccc1Sc1ccccc1C(=O)Nc1ccccc1	0	0	0	0	0	0
O=C(Nc1cc(NC(=O)c2ccccc2Cl)ccc1Cl)c1ccccc1	-	-	0	-	-	-
COC1OC2COC(c3ccccc3)OC2C(O)C1O (centres undefined)	0	-	0	0	0	0

High-throughput results from PubChem BioAssay.
